Screens deposited in PubChem by National Center for Advancing Translational Sciences (NCATS).
Shown are actives, neighbours in structure and some others; about 19% of the full set was active somewhere.
IL1B secr inh – qHTS for Inhibitors of Inflammasome Signaling: IL-1-beta AlphaLISA Primary Screen. activity change, % at 57.5 µM. THP-1 LPS/ATP IL-1B secretion, AlphaLISA, 16 h; active compounds read low. AID 743279, 2014. 4.7% of 360,000 active; in the data active = activity change below about -50%; inconclusive = mostly about -30% to -49%; note: % is set by controls: 0 for no effect and ±100 for the full control effect
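Secreted IL-1B measured by AlphaLISA bead assay after 16 h compound exposure of THP-1 cells; compounds (final up to 57.5 uM) added 1 h before LPS (250 ng/mL) and ATP (1.25 mM) stimulation; lower signal means less secretion.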
TGFb SMAD3 inh – qHTS for Inhibitors of TGF-b; AID 588855, 2011; HepG2 CAGA-GFP TGF-b/SMAD3 reporter, GFP fluorescence, 18 h; TGF-beta stimulated, 500 pg/mL final; 1.2% of 410,000 active; Potency, µM (doses to about 46.1 µM), without a hit: top-dose activity, negative = inhibition, hits mostly inhibitors; note: potency is the fitted concentration of half-maximal effect; % is set by controls: 0 for no effect and ±100 for the full control effect; nearly all actives have a fitted effect of over 65% in size
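First, reporter cells (HEPG2 CAGA-GFP) rested 2 h at 37 degrees C. Next, compounds were pinned in and TGF-beta added to 500 pg/mL final. After 18 h, GFP was imaged per cell and summed per well.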
DT40 TDP1 no CPT – qHTS for Inhibitors of human tyrosyl-DNA phosphodiesterase 1 (TDP1): qHTS in cells in absence of CPT | 15% of 420,000 active | DT40 Tdp1-/- hTDP1 cells, no CPT, ATP luminescence, 48 h | Potency, µM (top dose mostly 46.2 µM), inactives show at the highest dose activity change, negative = growth inhibition, usual class: inhibitors; note: potency is the fitted concentration of half-maximal effect; % is set by controls: 0 for no effect and ±100 for the full control effect; nearly all actives have a fitted effect of over 55% in size
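Compound effects on proliferation are scored in DT40 Tdp1-/-;hTDP1 cells in the absence of CPT. ATP levels (CellTiter-Glo luminescence) are recorded after a ≥48 hr, 37 °C incubation.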
HepG2 tox – qHTS for Inhibitors of TGF-b: Cytotox Counterscreen | AID 588856, 2011 | 0.76% of 410,000 active | Potency, µM (highest dose often 46.1 µM), for the others: at the highest dose activity change, negative = cytotoxicity, most hits filed as cytotoxic | HepG2 CAGA-GFP viability, ATP luminescence, 18 h; note: potency is the fitted concentration of half-maximal effect
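HepG2 CAGA-GFP cells (1000/well, DMEM with 1% FBS) received compound, then TGF-beta at 500 pg/mL final, and were incubated 18 hours at 37 degrees C. Viability was read by CellTiter-Glo luminescence. Media-only wells were set as complete cell-killing and DMSO as no toxicity.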
TDP1 inh – qHTS Assay for Inhibitors of Tyrosyl-DNA Phosphodiesterase (TDP1); 0.28% of 350,000 active; Potency, µM (top dose mostly 130 µM), for the others: at the top dose activity change, negative = inhibition, actives largely listed as inhibitors; recombinant TDP1, AlphaScreen DNA substrate cleavage; AID 485290, 2010; note: potency is the fitted concentration of half-maximal effect; % is set by controls: 0 for no effect and ±100 for the full control effect; nearly all actives have a fitted effect of over 40% in size
Target sequence (Q9NUW8 whole entry, looked up): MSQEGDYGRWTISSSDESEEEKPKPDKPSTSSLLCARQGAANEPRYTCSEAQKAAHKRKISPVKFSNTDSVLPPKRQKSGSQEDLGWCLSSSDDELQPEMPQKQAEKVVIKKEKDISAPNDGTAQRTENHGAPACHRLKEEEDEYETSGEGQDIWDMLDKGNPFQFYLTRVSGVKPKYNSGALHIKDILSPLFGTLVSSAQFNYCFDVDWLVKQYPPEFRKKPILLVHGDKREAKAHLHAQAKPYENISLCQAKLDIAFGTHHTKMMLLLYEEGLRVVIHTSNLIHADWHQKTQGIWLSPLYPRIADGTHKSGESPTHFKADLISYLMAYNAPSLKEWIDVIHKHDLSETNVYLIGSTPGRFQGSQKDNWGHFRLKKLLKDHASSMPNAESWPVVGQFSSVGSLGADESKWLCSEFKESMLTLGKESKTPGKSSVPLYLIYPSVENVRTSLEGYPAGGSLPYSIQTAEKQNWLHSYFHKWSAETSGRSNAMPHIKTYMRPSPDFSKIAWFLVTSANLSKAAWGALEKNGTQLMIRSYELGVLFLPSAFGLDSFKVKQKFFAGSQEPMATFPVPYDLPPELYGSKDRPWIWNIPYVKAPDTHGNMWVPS
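Here, a 5' biotin and 3' phosphotyrosine-FITC DNA oligonucleotide reports Tdp1 activity: intact substrate bridges AlphaScreen beads, while cleavage leaves a 3' phosphate and drops signal. All incubations at room temperature.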
TDP1 cell CPT – qHTS for Inhibitors of human tyrosyl-DNA phosphodiesterase 1 (TDP1): qHTS in cells in presence of CPT. chicken DT40 Tdp1-/-;hTDP1 cells + 20 nM CPT, ATP luminescence, 48 h. Potency, µM (series often up to 46.2 µM), for the others: top-dose activity change, negative = growth inhibition, most hits filed as inhibitors. 12% of 420,000 active. AID 686979, 2013; note: potency is the fitted concentration of half-maximal effect; % is set by controls: 0 for no effect and ±100 for the full control effect; nearly all actives have a fitted effect of over 55% in size
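Cell growth measured by CellTiter-Glo luminescence after a minimum 48 h, 37 C compound exposure with 20 nM CPT in Tdp1-knockout DT40 cells stably expressing hTDP1, seeded 400/well; qHTS titration format.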
Active calls of the source: *; ? = inconclusive; nt = not tested or not shown; [ ] = dose if it differs, or a comment. Unless noted, calls come from the whole dose curve; as a rule, active = well fitted curve in the direction sought with a large enough effect; inconclusive = small, poorly fitted or top-dose-only effect, or another doubt; inactive = no such curve, though single readings can be large; an effect the other way counts as inactive or inconclusive.

SMILES | IL1B secr inh | TGFb SMAD3 inh | DT40 TDP1 no CPT | HepG2 tox | TDP1 inh | TDP1 cell CPT
C/C(O)=c1/ccc2cccc3nc(C)nc1c23 | -53* | 0% | ? | -1% | 1% | ?
COc1ccc(C2Nc3ccccc3C(=O)N2Cc2ccccc2)cc1COc1ccccc1OC (centres undefined) | nt | nt | nt | nt | 3% | nt
Cc1cc(NC(=O)CC2CCCC2)n(-c2nc3ccccc3[nH]2)n1 | -9 | -15% | 21µM* | -36% | 3% | ?
COc1cccc2c(C)nc(Nc3nc(CSc4nnc(C)s4)cc(=O)[nH]3)nc12 | -6 | -3% | 18µM* | -24% | 0% | 23µM*
Cc1ccccc1CSc1cn(CCNC(=O)c2cccs2)c2ccccc12 | nt | ? | ? | -40% | 3% | 23µM*
COc1ccc(CNC(=O)c2ccc(CN3C(=O)C(C)=C(c4ccc(C)cc4)S3(=O)=O)cc2)cc1 | nt | -24% | ? | -13% | 5% | ?
Cc1cc(C)n2c(SCc3ccccc3Cl)nnc2n1 | -9 | -14% | 2% | -10% | -3% | -22%
COc1cccc(-c2nn(-c3ccccc3)cc2/C=C(/NC(=O)c2ccccc2)C(=O)O)c1 | -4 | -2% | 6% | -9% | nt | -25%
C=CCOc1c(OC)cc(/C=N/Nc2cccc(C(=O)O)c2)c(Br)c1Br | 0 | ? | 16µM* | -33% | 3% | 16µM*
Cc1cc(C)c2ccc(N)nc2c1O | 96 | -14% | 18µM* | -36% | 6% | 23µM*
COc1ccc(-c2cc(C(=O)NNC(=O)c3csc(N4CCOCC4)n3)c3ccccc3n2)cc1 | -15 | 1% | ? | 15% | 0%[0.505 µM] | -26%
CCCCN1CC(=O)N2[C@H]3c4cc(Cl)ccc4OC[C@@H]3[C@H](C(=O)OCC)[C@]2(C)C1=O | -6 | -6% | 3% | -10% | 1% | -8%
COc1cccc(C(C(=O)NC2CCCC2)N2CCN(c3cc(C)ccc3C)CC2)c1OC (centres undefined) | -59* | nt | 21µM* | nt | nt | 21µM*
COC(=O)c1ccc(CSc2nc3c(cnn3-c3ccc(C)c(C)c3)c(=O)[nH]2)o1 | 69 | 2% | 26µM* | -12% | 0% | ?
CC(=O)N1c2ccc(S(=O)(=O)NCC3CCC(C(=O)NC4CCCCC4C)CC3)cc2CC1C (centres undefined) | 42 | -14% | ? | -5% | 1% | ?
CC(=O)c1cc(CN2CCN(Cc3ccc(C)cc3)C(CCO)C2)cs1 (centres undefined) | -24 | -2% | ? | -15% | nt | -13%
CCc1cccc(NC(=O)COC(=O)c2cc([N+](=O)[O-])ccc2N2CCOCC2)c1 | 3 | 13% | ? | -15% | 6% | ?
O=C(Nc1ccccc1Cl)c1ccc2c(c1)N(Cc1ccc(F)cc1)C(=O)CS2=O (centres undefined) | -6 | -3% | ? | -92% | 5% | 16µM*
CCCCN(C(=O)c1cc2c(s1)CCCCC2)c1c(N)n(CC(C)C)c(=O)[nH]c1=O | -2 | 10% | -3% | -6% | 0% | -2%
Cc1cccc(-c2nc3scc(CCNS(=O)(=O)c4ccc(F)c(C(F)(F)F)c4)n3n2)c1 | nt | ? | ? | -32% | -5% | ?
CCCCN1C(=N)N([C@@H](C)CN2CCC[C@H]2CN2C(N)=NC[C@H]2CC(C)C)C[C@H]1Cc1ccccc1 | -54* | -2% | ? | -10% | -7% | 16µM*
CC(C)c1ccc(NC(=S)Nc2cccc3ccccc23)cc1 | -8 | -17% | 16µM* | -12% | 7%[56.1 µM] | 18µM*
C=CCn1cc(C(=O)N2CCc3ccccc3C2)c(=O)c2cc(S(=O)(=O)N(CC)CC)ccc21 | -25 | 21% | 18µM* | 7% | 1% | ?
Cc1ccc(CNC(=O)CCCN2C(=O)CCn3nc(-c4cn(C)c5ccccc45)cc32)cc1 | nt | -5% | -1% | -5% | 1% | -8%
COc1ccccc1CN1C(=O)CN(C2CCCCCC2)C(=O)C1c1ccc(F)cc1 (centres undefined) | -21 | -20% | 18µM* | -36% | ? | 21µM*
SMILES | IL1B secr inh | TGFb SMAD3 inh | DT40 TDP1 no CPT | HepG2 tox | TDP1 inh | TDP1 cell CPT
CCOc1ccccc1-n1nnc(-c2nsc(NC(=O)c3ccc(C)cc3)n2)c1C | nt | ? | ? | -42% | 5% | ?
COc1ccc(OC)c(NC(=O)CN2C(=O)CSc3ccc(S(=O)(=O)N4CCCC4)cc32)c1 | -18 | -10% | -21% | 0% | 8% | -30%
O=C1c2cc3c(cc2CCC1c1ccc2c(c1)OCO2)OCO3 (centres undefined) | -9 | 2% | ? | -3% | nt | -26%
CCCCCCCNC(=O)C1(CC2CC(c3ccccc3)=NO2)CCN(C(=O)OC(C)(C)C)CC1 (centres undefined) | -4 | -21% | 18µM* | -4% | -3% | ?
O=C(c1ccccc1)c1ccccc1N1C(=O)C=CC1=O | -98* | ? | 1.6µM* | -22% | 10% | 0.73µM*
OCC1CCCN(Cc2cn(Cc3ccccc3)nc2-c2cc3ccccc3o2)C1 (centres undefined) | -62* | 0% | ? | -25% | 3% | -27%
O=c1c(-c2ccc(F)cc2)nc2cnc(N3CCOCC3)nc2n1C1CC1 | nt | nt | 16% | nt | nt | 3%
COc1ccc(C2CC(=O)c3ccccc3O2)cc1 (centres undefined) | -60* | 2% | ? | -6% | 0% | ?
CCCCCCN1C[C@@H](n2cc(COC(=O)c3ccccc3)nn2)[C@H](O)C[C@@H]1c1ccc(OC)cc1 | -5 | ? | ? | -89% | nt | ?
CN(CC(=O)N1CCN(Cc2ccccc2)CC1)C(=O)Cc1ccc(Cl)c(Cl)c1 | -13 | -3% | 15µM* | -10% | 0% | ?
C[C@@]12CC(=O)C3=C(CCCC3=O)N1CCc1ccccc12 | nt | nt | -2%[9.04 µM] | nt | -6% | -4%[9.04 µM]
Cc1onc(-c2ccccc2)c1C(=O)NC(=S)NNC(=O)c1ccco1 | 94 | ? | 16µM* | -22% | 10% | ?
Cc1ccc(C)c(NC(=O)N2CCN3CCCCC3C2)c1 (centres undefined) | nt | 1% | -1% | 3% | 0% | -3%
CNC(=S)N=Nc1c(O)[nH]c2ccc(C(C)C)cc12 | 0 | -19% | 18µM* | -7% | 3% | ?
COc1ccc(-c2cc(C(=O)N3CCN(c4ccccc4O)CC3)c3ccccc3n2)cc1 | ? | 5% | ? | -2% | 4% | ?
CC(=O)N1CCC2(CC1)CN(Cc1cc(C(F)(F)F)cc(C(F)(F)F)c1)C2 | nt | nt | -16% | nt | nt | 0%
COC(=O)[C@@]1(Sc2ccc(C)cc2)CC(=O)N[C@@H]1c1ccccc1 | 11 | nt | -23% | nt | nt | 6%
